Here are results for 14 sequences from PMC11006913.

Residue numbers refer to the chain shown, from its start.

Common to all, as to experiment: PBM; 200 nM protein, PBS
Common to all, as to settings: dsDNA, one strand shown

The target in assay [1] is HOXA4 (Homo sapiens, UniProt Q00056 201-287, W262R).
The target in assay [2] is HOXC9 (Homo sapiens, UniProt P31274 178-260, K195R).
Assay [3] has as its target HOXA4 (Homo sapiens, UniProt Q00056 201-287, R217L).
For assay [4], the target named is HOXC9 (Homo sapiens, UniProt P31274 178-260).
Sequence of HOXC9 (Homo sapiens, UniProt P31274 178-260) (P31274 178-260): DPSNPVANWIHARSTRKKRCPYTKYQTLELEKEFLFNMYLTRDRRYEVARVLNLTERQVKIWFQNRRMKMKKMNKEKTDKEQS
For assay [5], the target named is ALX1 (Homo sapiens, UniProt Q15699 118-204, L144V).
Sequence of ALX1 (Homo sapiens, UniProt Q15699 118-204, L144V) (Q15699 118-204 L144V): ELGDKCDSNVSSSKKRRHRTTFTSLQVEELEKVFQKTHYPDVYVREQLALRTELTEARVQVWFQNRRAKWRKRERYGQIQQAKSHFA
Assay [6] concerns the target HOXC9 (Homo sapiens, UniProt P31274 178-260, R193K).
Assay [7] has as its target ALX1 (Homo sapiens, UniProt Q15699 118-204, L144R).
The target of assay [8] is HOXA4 (Homo sapiens, UniProt Q00056 201-287).
Sequence of HOXA4 (Homo sapiens, UniProt Q00056 201-287) (Q00056 201-287): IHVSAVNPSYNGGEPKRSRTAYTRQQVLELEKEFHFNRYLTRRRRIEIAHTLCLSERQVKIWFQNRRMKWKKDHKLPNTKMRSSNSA
Assay [9] deals with PROP1 (Homo sapiens, UniProt O75360 56-141).
Sequence of PROP1 (Homo sapiens, UniProt O75360 56-141) (O75360 56-141): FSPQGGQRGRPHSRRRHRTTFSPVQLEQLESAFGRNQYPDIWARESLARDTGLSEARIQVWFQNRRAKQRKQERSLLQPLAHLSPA
Assay [10] deals with PROP1 (Homo sapiens, UniProt O75360 56-141, R99H).
Sequence of PROP1 (Homo sapiens, UniProt O75360 56-141, R99H) (O75360 56-141 R99H): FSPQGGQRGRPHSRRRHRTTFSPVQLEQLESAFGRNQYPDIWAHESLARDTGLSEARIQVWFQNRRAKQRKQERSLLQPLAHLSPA
For assay [11], the target named is HOXC9 (Homo sapiens, UniProt P31274 178-260, R222W).
Sequence of HOXC9 (Homo sapiens, UniProt P31274 178-260, R222W) (P31274 178-260 R222W): as the sequence (P31274 178-260) above, with R45W counted along it
Assay [12] concerns the target PROP1 (Homo sapiens, UniProt O75360 56-141, F88S).
Assay [13] deals with ALX1 (Homo sapiens, UniProt Q15699 118-204).
Sequence of ALX1 (Homo sapiens, UniProt Q15699 118-204) (Q15699 118-204): as the sequence (Q15699 118-204 L144V) above, with V27L counted along it
In assay [14] the target is HOXA4 (Homo sapiens, UniProt Q00056 201-287, W262F).
Sequence of HOXA4 (Homo sapiens, UniProt Q00056 201-287, W262F) (Q00056 201-287 W262F): as the sequence (Q00056 201-287) above, with W62F counted along it
For assay [15], the target named is T1, SIX6 (Homo sapiens, UniProt O95475 114-200, L167I).
T1 sequence: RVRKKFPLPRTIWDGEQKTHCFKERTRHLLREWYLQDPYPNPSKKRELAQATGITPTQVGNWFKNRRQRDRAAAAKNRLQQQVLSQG

The target in assay [16] is T2, SIX6 (Homo sapiens, UniProt O95475 114-200, T139Q).
T2 sequence: T1 sequence with T26Q, I54L

In assay [17] the target is T3, SIX6 (Homo sapiens, UniProt O95475 114-200, L167V).
T3 sequence: T1 sequence with I54V

In assay [18] the target is ALX4 (Homo sapiens, UniProt Q9H161 200-286, Q225E).
Sequence of ALX4 (Q9H161 200-286 Q225E): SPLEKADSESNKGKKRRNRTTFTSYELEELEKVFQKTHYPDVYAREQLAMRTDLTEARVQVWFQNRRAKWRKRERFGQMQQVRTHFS
For assay [19], the target named is T4, NKX2-6 (Homo sapiens, UniProt A6NCS4 118-204, R150C).
T4 sequence: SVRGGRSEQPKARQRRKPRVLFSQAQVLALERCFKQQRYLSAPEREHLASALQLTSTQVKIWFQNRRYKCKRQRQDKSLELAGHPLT

Assay [20] concerns the target PITX2 (Homo sapiens, UniProt Q99697 72-157).

Sequence of HOXA4 (Homo sapiens, UniProt Q00056 201-287, W262R) (Q00056 201-287 W262R): as the sequence (Q00056 201-287) above, with W62R counted along it
Sequence of PROP1 (Homo sapiens, UniProt O75360 56-141, F88S) (O75360 56-141 F88S): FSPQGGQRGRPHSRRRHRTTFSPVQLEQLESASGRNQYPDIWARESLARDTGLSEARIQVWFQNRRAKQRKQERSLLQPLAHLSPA
Sequence of HOXA4 (Homo sapiens, UniProt Q00056 201-287, R217L) (Q00056 201-287 R217L): as the sequence (Q00056 201-287) above, with R17L counted along it
Sequence of ALX1 (Homo sapiens, UniProt Q15699 118-204, L144R) (Q15699 118-204 L144R): as the sequence (Q15699 118-204 L144V) above, with V27R counted along it
Sequence of HOXC9 (Homo sapiens, UniProt P31274 178-260, K195R) (P31274 178-260 K195R): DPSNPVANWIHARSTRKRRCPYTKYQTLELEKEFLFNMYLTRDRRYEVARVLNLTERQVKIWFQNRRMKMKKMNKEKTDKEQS
Sequence of HOXC9 (Homo sapiens, UniProt P31274 178-260, R193K) (P31274 178-260 R193K): as the sequence (P31274 178-260) above, with R16K counted along it

Take CCGAGAGG: the binding signal is 9.76 upbm affinity estimate (log intensity, higher = more binding, comparable within an allelic series) in assay [1]; 9.41 upbm affinity estimate (log intensity, higher = more binding, comparable within an allelic series) in assay [2]; 9.77 upbm affinity estimate (log intensity, higher = more binding, comparable within an allelic series) in assay [3]; 9.42 upbm affinity estimate (log intensity, higher = more binding, comparable within an allelic series) in assay [4]; 6.38 upbm affinity estimate (log intensity, higher = more binding, comparable within an allelic series) in [5]; 9.45 upbm affinity estimate (log intensity, higher = more binding, comparable within an allelic series) in [6]. Also, the binding signal in assay [7] was 6.33 upbm affinity estimate (log intensity, higher = more binding, comparable within an allelic series); in [8], 9.59 upbm affinity estimate (log intensity, higher = more binding, comparable within an allelic series); in assay [9] it was 6.47 upbm affinity estimate (log intensity, higher = more binding, comparable within an allelic series); in [10], 6.52 upbm affinity estimate (log intensity, higher = more binding, comparable within an allelic series); in assay [11], 9.58 upbm affinity estimate (log intensity, higher = more binding, comparable within an allelic series); in assay [12], 6.64 upbm affinity estimate (log intensity, higher = more binding, comparable within an allelic series). Further, the binding signal in [13] is 6.34 upbm affinity estimate (log intensity, higher = more binding, comparable within an allelic series); in [14], 9.74 upbm affinity estimate (log intensity, higher = more binding, comparable within an allelic series).
CAGATATC: the binding signal was 11.1 upbm affinity estimate (log intensity, higher = more binding, comparable within an allelic series) in [15]; 11.1 upbm affinity estimate (log intensity, higher = more binding, comparable within an allelic series) in assay [16]; 10.8 upbm affinity estimate (log intensity, higher = more binding, comparable within an allelic series) in assay [17].
As to CAATAAAG, the binding signal in [18] was 10.7 upbm affinity estimate (log intensity, higher = more binding, comparable within an allelic series); in [11], 11.1 upbm affinity estimate (log intensity, higher = more binding, comparable within an allelic series).
Regarding AGGGACGG, the binding signal in assay [19] is 9.6 upbm affinity estimate (log intensity, higher = more binding, comparable within an allelic series).
Regarding GACTCCGC, the binding signal in [5] is 6.29 upbm affinity estimate (log intensity, higher = more binding, comparable within an allelic series); in [7] it was 6.35 upbm affinity estimate (log intensity, higher = more binding, comparable within an allelic series); in [13], 6.25 upbm affinity estimate (log intensity, higher = more binding, comparable within an allelic series).
Turning to GCGGTCAC, in [20], the binding signal is 7.97 upbm affinity estimate (log intensity, higher = more binding, comparable within an allelic series).
Regarding CATCCCCC, the binding signal in assay [9] is 6.77 upbm affinity estimate (log intensity, higher = more binding, comparable within an allelic series); in assay [10] it was 6.66 upbm affinity estimate (log intensity, higher = more binding, comparable within an allelic series); in assay [12], 6.11 upbm affinity estimate (log intensity, higher = more binding, comparable within an allelic series).
Turning to CCCAGACC, the binding signal was 6.45 upbm affinity estimate (log intensity, higher = more binding, comparable within an allelic series) in assay [9]; 6.71 upbm affinity estimate (log intensity, higher = more binding, comparable within an allelic series) in assay [10]; 6.48 upbm affinity estimate (log intensity, higher = more binding, comparable within an allelic series) in assay [12].
Turning to ACCCTAGG, the binding signal in assay [1] is 9.88 upbm affinity estimate (log intensity, higher = more binding, comparable within an allelic series); in [3], 9.89 upbm affinity estimate (log intensity, higher = more binding, comparable within an allelic series); in [8], 9.97 upbm affinity estimate (log intensity, higher = more binding, comparable within an allelic series); in assay [14], 9.92 upbm affinity estimate (log intensity, higher = more binding, comparable within an allelic series).
For the sequence GAAAACGA, the binding signal in assay [1] is 10.1 upbm affinity estimate (log intensity, higher = more binding, comparable within an allelic series); in assay [8], 10.9 upbm affinity estimate (log intensity, higher = more binding, comparable within an allelic series).
As for CAATCACG, the binding signal is 10.3 upbm affinity estimate (log intensity, higher = more binding, comparable within an allelic series) in assay [1]; 10.8 upbm affinity estimate (log intensity, higher = more binding, comparable within an allelic series) in [3]; 11.2 upbm affinity estimate (log intensity, higher = more binding, comparable within an allelic series) in assay [8]; 10.5 upbm affinity estimate (log intensity, higher = more binding, comparable within an allelic series) in assay [14].
As to CTCCCACC, the binding signal in assay [1] was 9.83 upbm affinity estimate (log intensity, higher = more binding, comparable within an allelic series); in assay [3] it was 9.72 upbm affinity estimate (log intensity, higher = more binding, comparable within an allelic series); in [8], 9.74 upbm affinity estimate (log intensity, higher = more binding, comparable within an allelic series); in [14] it was 9.88 upbm affinity estimate (log intensity, higher = more binding, comparable within an allelic series).
As for ATATTGAG, the binding signal in assay [1] was 10.3 upbm affinity estimate (log intensity, higher = more binding, comparable within an allelic series); in assay [8], 10.9 upbm affinity estimate (log intensity, higher = more binding, comparable within an allelic series).
AGGGGGCA: the binding signal in assay [1] is 9.67 upbm affinity estimate (log intensity, higher = more binding, comparable within an allelic series); in assay [3], 9.81 upbm affinity estimate (log intensity, higher = more binding, comparable within an allelic series); in assay [8], 9.88 upbm affinity estimate (log intensity, higher = more binding, comparable within an allelic series); in assay [14], 9.82 upbm affinity estimate (log intensity, higher = more binding, comparable within an allelic series).
